# Experimental data published in PubChem BioAssay (NCATS).
# Inconclusive results are not listed. A call without a number means that no potency is given here. Unmarked numbers belong to inactive results. The source made the active and inactive calls. Calls follow the shape of the dose curve; as a rule, active = well fitted inhibition curve with a large enough effect; inconclusive = small, poorly fitted or top-dose-only effect; inactive = no such curve, though single readings can be large or run the other way.
# Tests used:
# [1] = tested on: Zika virus NS2B-NS3 protease (unlinked complex); test: Primary screen GU Rhodamine qHTS for Zika virus inhibitors: Unlinked NS2B-NS3 protease assay (AID 1347159); also: nearly all actives have a fitted effect of over 60% in size
# Outline: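 Percent inhibition came from the 15-min rise in Rhodamine110 fluorescence (1.5 microM substrate, ~15% conversion), normalized to no-inhibitor and no-enzyme wells and Hill-fitted. Unlinked protease, 25 nM, pH 8.0 Tris buffer; compounds up to 114 microM, 15-min preincubation.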
# [2] = tested on: Zika virus NS2B-NS3 protease (linked construct); test: Primary screen NINDS Rhodamine qHTS for Zika virus inhibitors (AID 1347160); also: nearly all actives have a fitted effect of over 55% in size
# Outline: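 Rhodamine110-peptide cleavage (1.5 µM substrate) by 25 nM linked NS2B-NS3 enzyme at pH 8.0 (Tris, Tween 20), after 15 min RT preincubation with compounds; 15-min fluorescence change normalized to controls and Hill-fitted.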
# Potency is read from the fitted curve at half-maximal effect.
SMILES,Potency [1],Potency [2],"activity change, negative = inhibition [1]","activity change, negative = inhibition [2]"
NCc1c[nH]c(=S)n1C1CCc2c(F)cc(F)cc2C1 (stereo unspecified),inactive,inactive,,
COc1cc(O[C@@H]2O[C@H](CO)[C@@H](O)[C@H](O)[C@H]2O)c(CCC(=O)OC[C@H]2O[C@@H](Oc3cc(OC)c(C4OC(=O)C(C)(O)C4O)cc3CCC(=O)O)[C@H](O)[C@@H](O)[C@@H]2O)cc1C1OC(=O)C(C)(O)C1O (stereo partly specified),inactive,inactive,,
O=C(Nc1cccnn1)N1CCC(=Cc2cccc(Oc3ccc(C(F)(F)F)cn3)c2)CC1,inactive,inactive,,
CC(=O)OC(CSC1CCC(=O)OC(C)CCC(=O)C1)C(=O)O (stereo unspecified),inactive,inactive,,
CN1CCC(c2c[nH]c3ccc(NC(=O)c4ccc(F)cc4)cc23)CC1,inactive,inactive,,
O=C1Nc2ccc(O)cc2O[C@H]1O[C@@H]1O[C@H](CO)[C@@H](O)[C@H](O)[C@H]1O,inactive,inactive,,
CC(=O)OC[C@@]12[C@H](O)C[C@@H](C)[C@]3(C[C@@H](c4ccoc4)OC3=O)[C@H]1C[C@H](O)C[C@]21CO1,inactive,inactive,,
CC(C)(O)c1ccc2c(c1)C(O)CC1C(C)(C(=O)O)CCCC21C (stereo unspecified),inactive,inactive,,
CC1(C)C[C@H]2C3=CCC4[C@@]5(C)CC[C@H](O[C@H]6O[C@H](C(=O)O)[C@@H](O)[C@H](O)[C@H]6O[C@H]6O[C@H](CO)[C@@H](O)[C@H](O)[C@H]6O[C@@H]6O[C@H](CO)[C@@H](O)[C@H](O)[C@H]6O)[C@](C)(CO)C5CC[C@@]4(C)[C@]3(C)CC[C@@]2(C)[C@H](O[C@@H]2OC[C@H](O)[C@H](OC3O[C@H](CO)[C@@H](O)[C@H](O)[C@H]3O)[C@H]2O)[C@@H]1O (stereo partly specified),,,6.08% [at 19.1 µM],-4.25% [at 10.7 µM]
O=S(=O)(Nc1ccc(C(O)(C(F)(F)F)C(F)(F)F)cc1)c1cccs1,inactive,inactive,,
C/C=C(\C)C(=O)OC[C@H]1O[C@H](O[C@H]2O[C@H](CO)[C@@H](OC(=O)/C(C)=C/C)[C@H](O)[C@H]2O[C@@H]2O[C@H](CO)[C@@H](O)[C@H](O)[C@H]2O)[C@H](O[C@@H]2O[C@H](CO)[C@@H](O)[C@H](O)[C@H]2O)[C@@H](O)[C@@H]1O,inactive,inactive,,
CC1(C)CCCC2(C)C3=C(C(=O)OC3O)C(O)CC12 (stereo unspecified),inactive,inactive,,
C[C@@H]1C[C@H]2[C@@H]3CCC4=CC(=O)C=C[C@]4(C)[C@@]3(F)[C@@H](O)C[C@]2(C)[C@@]1(O)C(=O)COP(=O)(O)O,inactive,inactive,,
c1ccc(Cc2ncc3c(n2)CCNCC3)cc1,inactive,inactive,,
O=C(NN1CCCCC1)c1nn(-c2ccc(Cl)cc2Cl)c(-c2ccc(C#Cc3ccc(C(F)(F)F)cc3)s2)c1CNS(=O)(=O)N1CCCC1,inactive,inactive,,
CC1=C2C(=O)C=C(CO)[C@@H]2[C@H]2OC(=O)[C@H](C)[C@@H]2[C@@H](O)C1,inactive,inactive,,
COc1cc(C2Oc3c(OC)cc(/C=C/C(=O)OC[C@H]4O[C@@H](OC(C)(C)C(=O)O)[C@H](O)[C@@H](O)[C@@H]4O)cc3C2CO)ccc1O (stereo partly specified),inactive,inactive,,
CC(=O)O[C@@H]1[C@H](O[C@@H]2OC[C@](O)(CO)[C@H]2O)[C@@H](O[C@@H]2O[C@@H](C)[C@H](O)[C@@H](O)[C@H]2O)[C@H](OC(=O)[C@]23CCC(C)(C)C[C@H]2C2=CCC4[C@@]5(C)C[C@H](O)[C@H](O[C@@H]6O[C@H](C(=O)O)[C@@H](O)[C@H](O)[C@H]6O)[C@@](C)(C(=O)O)C5CC[C@@]4(C)[C@]2(C)CC3)O[C@@H]1C (stereo partly specified),inactive,inactive,,
COC1CC(OC2CCC3(C)C(=CCC4C3CCC3(C)C(C(C)O)CCC43O)C2)OC(C)C1OC1OC(C)C(OC2OC(COC3OC(COC4OC(CO)C(O)C(O)C4O)C(O)C(O)C3O)C(O)C(O)C2O)C(OC)C1O (stereo unspecified),inactive,inactive,,
COc1cc(N2CCC(O)CC2)ccc1Nc1cc(Nc2ccccc2S(=O)(=O)C(C)C)c2cc[nH]c2n1,inactive,inactive,,
C[C@]12CCC[C@](C)(C(=O)O)C1CCC13C=C(CO)C(CCC12)C3 (stereo partly specified),inactive,inactive,,
Oc1ccc([C@H]2COc3cc(O)ccc3C2)cc1,inactive,inactive,,
CCC(=O)O[C@]1(C(=O)CCl)[C@@H](C)C[C@H]2[C@@H]3C[C@H](F)C4=CC(=O)C=C[C@]4(C)[C@@]3(F)[C@@H](O)C[C@@]21C,inactive,inactive,,
O=C(c1ccccn1)c1cnn2c(-c3ccncc3)ccnc12,inactive,inactive,,
Cc1cc(O)c(C(C)C)cc1O[C@@H]1O[C@H](CO)[C@@H](O)[C@H](O)[C@H]1O,inactive,inactive,,
CC1(C)CC[C@]2(C(=O)O[C@@H]3O[C@H](CO)[C@@H](O)[C@H](O)[C@H]3O)CC[C@]3(C)C(=CCC4[C@@]5(C)C[C@@H](O)[C@H](O)C(CO)(CO)C5CC[C@]43C)C2[C@@H]1O (stereo partly specified),inactive,inactive,,
O=C(O)C[C@@H](NC(=O)c1cc(-c2ccc(-c3ccncc3)cc2)cs1)c1ccccc1,15.8 µM (active),20 µM (active),,
CO[C@@H](Cc1ccc(OCCc2nc(-c3ccccc3)oc2C)c2ccsc12)C(=O)O,17.8 µM (active),12.6 µM (active),,
